Data as given in PubChem BioAssay AID488802 (Broad Institute, 2010).
Potency and affinity values are given separately. Unmarked numbers belong to inactive results. A call without a number means that no potency is given here. Calls of active or inactive are those of the source. How the calls were made is not given here.

assay: single-agent growth inhibition of C. albicans, dose response, counter-screen for antifungal drug resistance project, C. albicans CaCi-2, dry powder (AID 488802); settings: C. albicans CaCi-2 (fluconazole-resistant clinical isolate) growth, no fluconazole, Alamar Blue, 48 h; series mostly up to 26 µM

Compound | outcome | activity change, negative = inhibition
O=C(Cn1c2ccccc2c2nc3n(c(=O)c21)CCCS3)c1ccc(F)cc1 | inactive | –
CCOC(=O)c1c2ccccc2nn1Cc1ccc(Cl)cc1 | inactive | –
O=C(Cn1nc(-c2ccccc2)c2cc(Cl)ccc21)N1CCOCC1 | inactive | –
O=C(Cn1nc(-c2ccccc2)c2ccccc21)N1CCc2ccccc2C1 | inactive | –
O=C(c1ccccc1)N1CCN(c2ccnc3cc(Cl)ccc23)CC1 | inactive | –
CC1CCN(C(=O)Cn2c3ccc(F)cc3c3nc4n(c(=O)c32)CCCS4)CC1 | inactive | –
COc1ccc2c(c1)c1nc3n(c(=O)c1n2CC(=O)N1CCC(Cc2ccccc2)CC1)CCS3 | inactive | –
O=c1c2[nH]c3ccccc3c2nc2n1CCS2 | inactive | –
O=C(O)c1nn(Cc2ccc(Cl)cc2)c2ccccc12 | inactive | –
O=C(Cn1c2ccccc2c2nc3n(c(=O)c21)CCS3)N1CCCC1 | inactive | –
O=C(C1CC1)N1CCN(c2ccnc3cc(Cl)ccc23)CC1 | inactive | –
CCOC(=O)c1nn(Cc2ccc(Cl)cc2)c2ccccc12 | inactive | –
O=C(c1ccc(Cl)cc1)N1CCN(c2ccccn2)CC1 | inactive | –
O=C(Cn1nc(C(=O)N2CCCCC2)c2ccccc21)N1CCOCC1 | inactive | –
O=C(Cn1nc(-c2ccccc2)c2ccccc21)NCc1ccc(Cl)cc1 | inactive | –
COC(=O)Cn1nc(-c2ccc(Cl)cc2)c2ccccc21 | inactive | –
COC(=O)Cn1nc(-c2ccc(C)cc2)c2ccccc21 | inactive | –
O=S(=O)(c1ccc(Cl)cc1)N1CCN(c2ccnc3cc(Cl)ccc23)CC1 | inactive | –

Compound | outcome | activity change, negative = inhibition
O=C(Nc1ccc(C(F)(F)F)cc1)N1CCN(c2ccnc3cc(Cl)ccc23)CC1 | inactive | –
COC(=O)Cn1nc(C)c2ccccc21 | inactive | –
O=C(c1csc2ccccc12)N1CCN(c2ccnc3cc(Cl)ccc23)CC1 | inactive | –
O=C(c1ccc(Cl)cc1)N1CCN(c2cc(C(F)(F)F)nc3ccccc23)CC1 | inactive | –
O=C(c1ccc(Cl)cc1)N1CCN(c2ccc(Cl)cc2)CC1 | inactive | –
O=C(O)c1c2ccccc2nn1Cc1ccc(Cl)cc1 | inactive | –
COC(=O)Cn1nc(-c2ccccc2)c2cc(Cl)ccc21 | inactive | –
CNC(=O)Cn1nc(-c2ccccc2)c2ccccc21 | inactive | –
c1ccc(-c2n[nH]c3ccccc23)cc1 | inactive | –
O=C(Cn1c2ccccc2c2nc3n(c(=O)c21)CCS3)NCCc1ccc(Cl)cc1 | inactive | –
O=C(c1cccs1)N1CCN(c2ccnc3cc(Cl)ccc23)CC1 | inactive | –
CCCCNC(=O)N1CCN(c2ccnc3cc(Cl)ccc23)CC1 | inactive | –
CCCNC(=O)Cn1nc(-c2ccccc2)c2ccccc21 | inactive | –
COC(=O)Cn1nc(-c2ccccc2)c2ccccc21 | inactive | –
COc1ccc(OC)c2c(C)cc(N3CCN(C(=O)c4ccc(Cl)cc4)CC3)nc12 | inactive | –
COc1ccc2c(c1)c1nc3n(c(=O)c1n2CC(=O)N1CCC(C)CC1)CCS3 | – | 13.5% [at 2.6 µM]
CCN(CC)C(=O)Cn1c2ccccc2c2nc3n(c(=O)c21)CCS3 | inactive | –
